In ChEMBL document CHEMBL4303097 (2020):
Over roughly 1,500 compounds, “Inhibition index” has its median near 0.17; the highest 2% begin near 1.3. Only a selection was taken, and the highest values are over-represented in it overall.

The compounds below were run on SARS-CoV-2 (assay: Inhibition of cell viability relative to arbidol control (inhibition index > 1 indicates higher activity) measured by fluorescence (OD590nm) in Vero E6 cells infected with SARS-CoV-2 (strain BavPat1) at MOI 0.002 after 72hrs).
Type: functional, Chlorocebus sabaeus, Vero C1008
Work on `CC(C)NNC(=O)c1ccncc1.O=P(O)(O)O` [IPRONIAZID PHOSPHATE] yielded an Inhibition index of 0.02671. In the case of `CC1(C)O[C@@H]2C[C@H]3[C@@H]4C[C@H](F)C5=CC(=O)C=C[C@]5(C)[C@H]4[C@@H](O)C[C@]3(C)[C@]2(C(=O)CO)O1` [FLUNISOLIDE], the Inhibition index was 0.0848. For `Cl.N/C(=N\C(=O)c1nc(Cl)c(N)nc1N)NCc1ccccc1` [BENZAMIL HYDROCHLORIDE], the Inhibition index was -0.07365. With `CC[C@H](C)C(=O)O[C@H]1C[C@@H](C)C=C2C=C[C@H](C)[C@H](CC[C@@H]3C[C@@H](O)CC(=O)O3)[C@H]21` [LOVASTATIN] the Inhibition index was -0.07572. In the case of `CC(=O)O[C@]1(C(C)=O)CC[C@H]2[C@@H]3C=C(Cl)C4=CC(=O)C5CC5[C@]4(C)[C@H]3CC[C@@]21C` (some centres not stated), the Inhibition index was 0.4824. For `CCOC(=O)[C@H](CCc1ccccc1)N[C@@H](C)C(=O)N1[C@H](C(=O)O)C[C@H]2CCCC[C@@H]21` [TRANDOLAPRIL], the Inhibition index was 0.1383. `Cl.Nc1c2c(nc3ccccc13)CCCC2` [TACRINE HYDROCHLORIDE] was tested, and the Inhibition index was 1.442. Work on `CNC1(C)C2CCC(C2)C1(C)C.Cl` (configuration not stated) [MECAMYLAMINE HYDROCHLORIDE] yielded an Inhibition index of 0.674. `C[C@@H]1C[C@H]2[C@@H]3C[C@H](F)C4=CC(=O)C=C[C@]4(C)[C@@]3(Cl)[C@@H](O)C[C@]2(C)[C@H]1C(=O)COC(=O)C(C)(C)C` [CLOCORTOLONE PIVALATE] showed an Inhibition index of 0.111. With `CCCC1O[C@@H]2C[C@H]3[C@@H]4CCC5=CC(=O)C=C[C@]5(C)[C@H]4[C@@H](O)C[C@]3(C)[C@]2(C(=O)CO)O1` (some centres not stated) [BUDESONIDE] the Inhibition index was 0.726. With `CC(C)(C)NC[C@H](O)c1ccc(O)c(CO)c1.Cl` [LEVALBUTEROL HYDROCHLORIDE] the Inhibition index was 1.311. `CCCCOc1ccc(C(=O)CCN2CCCCC2)cc1.Cl` [DYCLONINE HYDROCHLORIDE] showed an Inhibition index of 1.119. For `CCCCc1cc2ccccc2c(OCCN(C)C)n1.Cl` [DIMETHISOQUIN HYDROCHLORIDE], the Inhibition index was -0.1351. With `CCC(=O)[C@@]1(C)[C@H](C)C[C@H]2[C@@H]3CCC4=CC(=O)C=C[C@]4(C)[C@H]3[C@@H](O)C[C@@]21C` [RIMEXOLONE] the Inhibition index was 0.1893. Compound `CC[C@H](C)C(=O)O[C@H]1C[C@H](O)C=C2C=C[C@H](C)[C@H](CC[C@@H](O)C[C@@H](O)CC(=O)O)[C@H]21` [PRAVASTATIN] has an Inhibition index of 0.3233. `CN(C)N=Nc1[nH]cnc1C(N)=O` showed an Inhibition index of -0.0106. `CCCCC(=O)O[C@H]1CC[C@H]2[C@@H]3CCc4cc(O)ccc4[C@H]3CC[C@]12C` [ESTRADIOL VALERATE] showed an Inhibition index of -0.4279. Work on `CCOCCn1c(N2CCCN(C)CC2)nc2ccccc21.O=C(O)/C=C/C(=O)O.O=C(O)/C=C/C(=O)O` [EMEDASTINE DIFUMARATE] yielded an Inhibition index of 0.1648. `CC(=O)O[C@H]1C[C@@H]2CC[C@@H]3[C@H](CC[C@@]4(C)[C@H]3C[C@H]([N+]3(C)CCCCC3)[C@@H]4OC(C)=O)[C@@]2(C)C[C@@H]1[N+]1(C)CCCCC1.[Br-].[Br-]` [PANCURONIUM BROMIDE] gave an Inhibition index of 0.06422. For `C[C@]12CCC(=O)C=C1CC[C@@H]1[C@@H]2C(=O)C[C@]2(C)C(=O)CC[C@@H]12` [ADRENOTERONE], the Inhibition index was 0.3653. In the case of `CN[C@@H]1[C@@H](O)[C@@H](O[C@@H]2[C@@H](O)[C@H](O[C@H]3O[C@H](CN)CC[C@H]3N)[C@@H](N)C[C@H]2N)OC[C@]1(C)O.CN[C@@H]1[C@@H](O)[C@@H](O[C@@H]2[C@@H](O)[C@H](O[C@H]3O[C@H]([C@@H](C)N)CC[C@H]3N)[C@@H](N)C[C@H]2N)OC[C@]1(C)O.CN[C@@H]1[C@@H](O)[C@@H](O[C@@H]2[C@@H](O)[C@H](O[C@H]3O[C@H]([C@@H](C)NC)CC[C@H]3N)[C@@H](N)C[C@H]2N)OC[C@]1(C)O.O=S(=O)(O)O`, the Inhibition index was 0.01806. Work on `COc1cc(NC(C)CCCN)c2ncccc2c1.O=P(O)(O)O.O=P(O)(O)O` (configuration not stated) [PRIMAQUINE PHOSPHATE] yielded an Inhibition index of 0.6817. `CC(O)C(=O)O.CCOc1ccc2nc3cc(N)ccc3c(N)c2c1` gave an Inhibition index of 0.4974. For `CC1(C)S[C@@H]2[C@H](NC(=O)C(C(=O)O)c3ccsc3)C(=O)N2[C@H]1C(=O)[O-].[Na+]` (some centres not stated), the Inhibition index was 0.09416. `Cl.N[C@@H]1CCCCN(c2c(F)cc3c(=O)c(C(=O)O)cn(C4CC4)c3c2Cl)C1` [BESIFLOXACIN HYDROCHLORIDE] gave an Inhibition index of 0.08463. With `CC[C@@H]([C@H](C)O)n1ncn(-c2ccc(N3CCN(c4ccc(OC[C@@H]5CO[C@@](Cn6cncn6)(c6ccc(F)cc6F)C5)cc4)CC3)cc2)c1=O.O` the Inhibition index was 0.639. `CC[C@H]1OC(=O)[C@H](C)[C@@H](O[C@H]2C[C@@](C)(OC)[C@@H](O)[C@H](C)O2)[C@H](C)[C@@H](O[C@@H]2O[C@H](C)C[C@H](N(C)C)[C@H]2O)[C@](C)(O)C[C@@H](C)[C@@H]2N[C@@H](COCCOC)O[C@H]([C@H]2C)[C@]1(C)O` [DIRITHROMYCIN] was tested, and the Inhibition index was 0.105. For `CC1=C(/C=C/C(C)=C/C=C/C(C)=C\C(=O)O)C(C)(C)CCC1` [ISOTRETINOIN], the Inhibition index was 1.484. `CN(C)CCC=C1c2ccccc2C=Cc2ccccc21.Cl` [CYCLOBENZAPRINE HYDROCHLORIDE] showed an Inhibition index of 0.6333. `CCN1CCC[C@H]1CNC(=O)c1c(OC)ccc(Br)c1OC.Cl` was tested, and the Inhibition index was 0.3465. In the case of `CCOC(=O)O[C@]1(C(=O)OCCl)CC[C@H]2[C@@H]3CCC4=CC(=O)C=C[C@]4(C)[C@H]3[C@@H](O)C[C@@]21C` [LOTEPREDNOL ETABONATE], the Inhibition index was 0.5857. With `CC[C@H]1OC(=O)[C@H](C)[C@@H](O[C@H]2C[C@@](C)(OC)[C@@H](O)[C@H](C)O2)[C@H](C)[C@@H](O[C@@H]2O[C@H](C)C[C@H](N(C)C)[C@H]2O)[C@](C)(OC)C[C@@H](C)C(=O)[C@H](C)[C@@H](O)[C@]1(C)O` [CLARITHROMYCIN] the Inhibition index was 0.8598. In the case of `Cc1cc(C2CCCCC2)n(O)c(=O)c1.NCCO` [CICLOPIROX OLAMINE], the Inhibition index was 0.2225. `CC(=O)[C@H]1CC[C@H]2[C@@H]3CC=C4C[C@@H](O)CC[C@]4(C)[C@H]3CC[C@]12C` [PREGNENOLONE] was tested, and the Inhibition index was 1.659. In the case of `CC(C)NC[C@@H](O)c1ccc(O)c(O)c1.O=C(O)C(O)C(O)C(=O)O`, the Inhibition index was 0.1733. Work on `Cc1nccn1CC1CCc2c(c3ccccc3n2C)C1=O.Cl` (configuration not stated) yielded an Inhibition index of 1.665. Work on `CO[C@@H]1[C@@H](O[C@@H]2O[C@H](C)[C@@H](O[C@H]3C[C@@](C)(O)[C@@H](OC(=O)CC(C)C)[C@H](C)O3)[C@H](N(C)C)[C@H]2O)[C@@H](CC=O)C[C@@H](C)[C@@H](O)/C=C/C=C/C[C@@H](C)OC(=O)C[C@H]1OC(C)=O` [JOSAMYCIN] yielded an Inhibition index of 0.1589.
